Screens (PubChem)
Compounds with a hit are over-represented: about 12% of the library has one in this group of screens.
Ins promoter up: insulin promoter activators in MIN6 cells, imaging, high-content screening, mouse beta cells; MIN6 insulin promoter-GFP reporter; hits give high values; z-score at 5 µM; 0.3% of 190,000 active;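 active = z-score above 3 at 5 µM with at least 500 cells counted in the well; inconclusive = wells under 500 cells, flagged as cytotoxic or low count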
ROMK primary: ROMK potassium channel modulators, primary screen, cell-based, thallium flux, MLSMR library; ATP-sensitive inward rectifier potassium channel 1 (Homo sapiens), P48048; Tet-inducible ROMK, thallium flux fluorescence; actives lie on both sides; B-score at 10 µM; 2% of 130,000 active; AID 1918, 2009;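 active = signal ratio slope over the read window, or its plate-corrected B-score, at least 3 SD from the plate mean, either direction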;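 note: B-score of the F/F0 ratio slope over 7 to 12 s after thallium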
Target sequence (P48048 whole entry, looked up): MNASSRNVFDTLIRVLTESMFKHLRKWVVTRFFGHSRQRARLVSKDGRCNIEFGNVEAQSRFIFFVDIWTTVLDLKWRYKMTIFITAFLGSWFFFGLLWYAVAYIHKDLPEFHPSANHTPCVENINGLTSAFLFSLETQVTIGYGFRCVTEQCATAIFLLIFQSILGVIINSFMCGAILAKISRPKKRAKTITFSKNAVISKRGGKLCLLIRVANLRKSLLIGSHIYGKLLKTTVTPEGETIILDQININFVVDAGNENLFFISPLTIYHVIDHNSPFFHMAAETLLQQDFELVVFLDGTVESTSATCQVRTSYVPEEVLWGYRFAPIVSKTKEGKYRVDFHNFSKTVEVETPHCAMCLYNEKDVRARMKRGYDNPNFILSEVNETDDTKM
Cl transport mod: KCC2 cotransporter modulators, thallium flux, primary screen, cell-based, HEK293 KCC2, FluoZin-2 fluorescence, MLSMR | Solute carrier family 12 member 5 (Homo sapiens), Q9H2X9 | 2.2% of 190,000 active | B-score of Tl+ flux slope (higher = more flux/activation; lower = inhibition) at 10 µM | KCC2 cells, thallium flux FluoZin-2 fluorescence;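 active = thallium flux slope and its plate-corrected score both differing from the plate sample mean at a set confidence after two filtering rounds, in either direction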;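 note: slope of fluorescence scaled to starting intensity during 10 to 20 s after thallium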
Insulin prom inh: inhibitors of insulin promoter-driven GFP, primary screen, imaging, TRM-6 cells (human fetal islet line), eGFP reporter, cell count | AID 1273, 2008 | 0.9% of 130,000 active | inhibition, % at 2 µM | reporter expression induced with tamoxifen;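 active = inhibition above the mean plus 3 SD, with well images judged a real hit on visual review, cut at about 60% in these data, passing the limit was not always enough; inconclusive = inhibition over the cutoff but images rejected on review; inactive = inhibition not above the cutoff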
L major viab: Leishmania major promastigote growth inhibition, primary screen. 9% of 200,000 active. Leishmania major promastigotes, resazurin fluorescence viability. AID 1063, 2008. inhibition, % at 10 µM; in the data active = inhibition above about 50%;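 note: promastigotes grown with compound for 44 hours at 28 °C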
WT yeast gro inh: growth inhibition of WT strain, primary screen, mitochondrial fusion inhibitor project, WT and mutant strains, chemical genetic; inhibition, % at 10 µM; mitochondrial fusion phenotypic screen; 2.1% of 190,000 active; in the data active = inhibition above about 58%; tested in S. cerevisiae
KCC2 sec1: KCC2 modulators in sodium-free buffer, confirmation, cell-based, HEK293 KCC2, thallium flux, secondary assay; shares compounds with Cl transport mod; FluoZin2 fluorescence; hits give high values; normalised thallium flux (F/F0 slope) at 10 µM; 15% of 3,700 active;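 active = thallium flux slope above the same plate's solvent-only control mean plus 3 SD; inconclusive = the two replicate wells disagree; inactive = no significant difference from solvent-only control wells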
KCC2 bumet counter: thallium flux persisting under bumetanide in KCC2 cells, confirmation, counter-screen for KCC2 modulator project, cell-based, HEK293 KCC2, FluoZin2, secondary assay 3; AID 1714, 2009; HEK293-KCC2 + bumetanide/ouabain; hits give high values; 49% of 3,700 active; normalized thallium flux at 10 µM; shares compounds with Cl transport mod;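 active = thallium entry rate above the same plate's blocked-transporter control wells by more than 3 SD; inconclusive = the two repeat wells disagree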;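 note: raw slope of fluorescence over initial fluorescence between 10 and 20 s after thallium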
KCC2 sec2: KCC2 modulators without ouabain present, confirmation, cell-based, HEK293 KCC2, thallium flux, FluoZin2, secondary assay 2; shares compounds with Cl transport mod; thallium flux FluoZin2 fluorescence; actives lie on both sides; F/F0 rise rate, 10–20 s post-thallium; normalized thallium flux at 10 µM; 23% of 3,700 active; AID 1715, 2009;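 active = thallium flux slope more than 3 SD above or below the plate's solvent-only control mean, mostly below; inconclusive = the two repeat wells disagreed; inactive = no significant shift from solvent-only controls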
HEK counter1: thallium flux modulation in parental HEK cells, confirmation, counter-screen for KCC2 modulator project, cell-based, counterscreen 1; shares compounds with Cl transport mod; HEK293 parental cells, thallium flux FluoZin2, ouabain; baseline-ratio fluorescence slope, 10–20 s after thallium; thallium flux rate (normalised fluorescence) at 10 µM; 46% of 3,700 active; AID 1716, 2009;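 active = thallium flux rate significantly above the same plate's solvent-only control wells, beyond their mean plus 3 SD; inconclusive = the two replicate wells gave conflicting results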
KCC2 ouabain: KCC2 inhibitors and activators, ouabain retest, confirmation, HEK-KCC2 cells; shares compounds with Cl transport mod; HEK293-KCC2, thallium flux FluoZin2 fluorescence; bidirectional: low = inhibitor, high = activator; raw Tl+ flux slope (below DMSO = inhibition, above = activation) at 10 µM; 48% of 3,700 active; AID 1717, 2009;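 active = thallium flux slope beyond 3 SD from same-plate DMSO control mean in most replicates, usually higher, sometimes lower; inconclusive = repeat tests gave conflicting results; inactive = no significant difference from controls in most replicates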;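 note: slope of initial-normalized fluorescence between seconds 10 and 20 after thallium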
HEK counter2: native HEK Tl+ uptake effects, second counter-screen – HEK cells, counterscreen 2, counter-screen for KCC2 modulator project, confirmation. shares compounds with Cl transport mod. HEK293 parental, thallium flux FluoZin-2 fluorescence slope. thallium flux slope at 10 µM. 33% of 3,700 active;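 active = thallium flux slope above the same plate's solvent-control mean plus 3 SD in both duplicate wells; inconclusive = duplicate wells that disagreed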;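 note: run without ouabain in cells lacking the KCC2 cotransporter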
Large screens that a line does not name were inactive (follow-up assays come after a bar, where shown).

Fc1ccc(F)c(C2=NNC(=Nc3ccccc3F)SC2)c1	Cl transport mod 5.9, WT yeast gro inh 63 | KCC2 sec1 inactive | KCC2 bumet counter 0.011 | KCC2 sec2 inactive | HEK counter1 0.011 | KCC2 ouabain 0.026 | HEK counter2 0.014
CCCOc1nc2ccccc2cc1/C=C/C(=O)O	none (no result: Insulin prom inh)
COc1cccc(OCC(=O)NNC(=S)Nc2ccc(Cl)cc2Cl)c1	Cl transport mod 5.5 (no result: Insulin prom inh) | KCC2 sec1 inactive | KCC2 bumet counter 0.015 | KCC2 sec2 inactive | HEK counter1 0.014 | KCC2 ouabain inconclusive | HEK counter2 0.014
Oc1ccc2ccc3[nH]cnc3c2c1	none (no result: ROMK primary, Insulin prom inh, L major viab, WT yeast gro inh)
O=C(O)CSc1ncnc2sc3c(c12)CCCC3	Cl transport mod 12 (no result: Insulin prom inh) | KCC2 sec1 inactive | KCC2 bumet counter 0.0065 | KCC2 sec2 inconclusive | HEK counter1 0.0099 | KCC2 ouabain inactive | HEK counter2 inactive
O=C(c1ccc(Cl)cc1)c1cnc2ccccn12	Cl transport mod -3.4 | KCC2 sec1 inactive | KCC2 bumet counter inactive | KCC2 sec2 inactive | HEK counter1 inactive | KCC2 ouabain inactive | HEK counter2 inactive
CCN1C(=O)C2(C(C(=O)c3ccc(C)o3)=C(O)C(=O)N2CCCN(C)C)c2ccccc21 (stereo not given)	none (no result: ROMK primary, Insulin prom inh, L major viab, WT yeast gro inh)
O=C(Cc1cccs1)N1CCCC(c2nc3c(nnn3Cc3ccccc3Cl)c(=O)[nH]2)C1 (stereo not given)	Cl transport mod -3.67 (no result: Insulin prom inh) | KCC2 sec1 inactive | KCC2 bumet counter inactive | KCC2 sec2 inactive | HEK counter1 inactive | KCC2 ouabain 0.0165 | HEK counter2 inactive
COC(=O)c1sccc1-c1ccc(/C=N/OC(=O)c2ccccc2)o1	none (no result: Ins promoter up, ROMK primary)
CCOc1ccc(NC(=S)NNC(=O)c2cc(Br)ccc2Cl)cc1	Cl transport mod 8.52 (no result: Insulin prom inh) | KCC2 sec1 inactive | KCC2 bumet counter 0.0413 | KCC2 sec2 inactive | HEK counter1 inconclusive | KCC2 ouabain 0.0345 | HEK counter2 inactive
O=C(COC(=O)C1CC(O)CN1S(=O)(=O)c1ccc(Cl)cc1)c1ccccc1Cl (stereo not given)	none (no result: ROMK primary)
COC(=O)c1cc2c(s1)-c1ccc(OC)cc1CC2	none (no result: Ins promoter up, ROMK primary, Insulin prom inh, L major viab, WT yeast gro inh)
OCC1(Cc2ccccc2)CCN(Cc2cnc(-c3ccc(Cl)cc3)nc2)CC1	none
Cn1c(SCC(=O)NCc2ccccc2)nc2ccccc21	none (no result: Insulin prom inh) | KCC2 sec1 inconclusive | KCC2 bumet counter inactive | KCC2 sec2 inactive | HEK counter1 inactive | KCC2 ouabain inactive | HEK counter2 inactive
C=CCn1c(SCC#N)nc2c(c1=O)C(C)(C)Cc1ccccc1-2	L major viab 96 (no result: Insulin prom inh) | KCC2 sec1 inactive | KCC2 bumet counter inactive | KCC2 sec2 inactive | HEK counter1 inconclusive | KCC2 ouabain inactive | HEK counter2 inactive
O=C(COc1ccc(F)cc1)OCCN1CCOCC1	none
CCOC(=O)c1c(C)c(C(=O)NCc2ccccn2)c(C)n1CC	Cl transport mod 8.33 (no result: ROMK primary, Insulin prom inh) | KCC2 sec1 inactive | KCC2 bumet counter inactive | KCC2 sec2 inactive | HEK counter1 inactive | KCC2 ouabain inactive | HEK counter2 inactive
Cc1cccc(N2CCN(C(=O)CCS(=O)(=O)c3ccc(Br)cc3)CC2C)c1 (stereo not given)	none
CC(C)N(Cc1nc(-c2ccccc2)no1)C(=O)CN(C)S(=O)(=O)c1ccc(Br)cc1	none (no result: ROMK primary) | KCC2 sec1 inactive | KCC2 bumet counter inactive | KCC2 sec2 inactive | HEK counter1 inactive | KCC2 ouabain inactive | HEK counter2 inactive
Cc1nc(C)c(C(=O)NNC(=O)c2ccc(Br)cc2)s1	none (no result: ROMK primary, Insulin prom inh)
Cc1ccc(N=Nc2c(C)[nH]n(C(N)=S)c2=O)cc1C	Cl transport mod 16, WT yeast gro inh 60 | KCC2 sec1 inactive | KCC2 bumet counter 0.067 | KCC2 sec2 inactive | HEK counter1 0.021 | KCC2 ouabain 0.06 | HEK counter2 inactive
Cc1[nH]n(-c2ccccc2)c(=O)c1C(=O)c1ccccc1	Cl transport mod 4.4 (no result: Insulin prom inh, L major viab, WT yeast gro inh) | KCC2 sec1 inactive | KCC2 bumet counter 0.0085 | KCC2 sec2 inactive | HEK counter1 0.012 | KCC2 ouabain inactive | HEK counter2 0.014
COc1ccc(CN2C3CCCC2CC(NC(=O)Nc2ccccc2C)C3)cc1 (stereo not given)	Cl transport mod 2.55, L major viab 85.0 | KCC2 sec1 inactive | KCC2 bumet counter inactive | KCC2 sec2 inactive | HEK counter1 inconclusive | KCC2 ouabain inactive | HEK counter2 inactive
CCSc1nnc(NC(=O)c2cccc(OCc3c(C)noc3C)c2)s1	none (no result: ROMK primary)
Cc1ccc(C)c2sc(NC(=O)c3nc4ccccc4s3)nc12	Cl transport mod 60 | KCC2 sec1 0.014 | KCC2 bumet counter 0.033 | KCC2 sec2 inactive | HEK counter1 0.059 | KCC2 ouabain 0.036 | HEK counter2 0.015
CN(O)/C=c1/ccc2c(n1)C(=O)C=CC=2	none (no result: Ins promoter up, Insulin prom inh)
Cc1ccc(Nc2nnc(SCC(=O)NC3CCS(=O)(=O)C3)s2)c(C)c1 (stereo not given)	none (no result: Insulin prom inh)
CC(=O)Nc1ccc(OCC(O)CNC2CCCC2)cc1 (stereo not given)	none (no result: Cl transport mod, Insulin prom inh) | KCC2 sec1 inactive | KCC2 bumet counter inconclusive | KCC2 sec2 inactive | HEK counter1 inconclusive | KCC2 ouabain inactive | HEK counter2 inactive
